Our source for the inhibition values is ChEMBL document CHEMBL3433997, “St. Jude Leishmania screening dataset” (2016).

For one assay, the target named is Solute carrier family 2, facilitated glucose transporter member 1 (Homo sapiens) (UniProt P11166). The assay is described as follows: ST_JUDE_LEISH: Cytotoxicity at 2uM final concentration against transgenic Leishmania Mexicana promastigotes LmGLUT1 that are glucose transport deficient and complemented with the human glucose transporter GLUT1. Activity is measured by DNA content using SYBR green in vitro. The format is functional.
Sequence of Solute carrier family 2, facilitated glucose transporter member 1 (Homo sapiens) (P11166 whole entry): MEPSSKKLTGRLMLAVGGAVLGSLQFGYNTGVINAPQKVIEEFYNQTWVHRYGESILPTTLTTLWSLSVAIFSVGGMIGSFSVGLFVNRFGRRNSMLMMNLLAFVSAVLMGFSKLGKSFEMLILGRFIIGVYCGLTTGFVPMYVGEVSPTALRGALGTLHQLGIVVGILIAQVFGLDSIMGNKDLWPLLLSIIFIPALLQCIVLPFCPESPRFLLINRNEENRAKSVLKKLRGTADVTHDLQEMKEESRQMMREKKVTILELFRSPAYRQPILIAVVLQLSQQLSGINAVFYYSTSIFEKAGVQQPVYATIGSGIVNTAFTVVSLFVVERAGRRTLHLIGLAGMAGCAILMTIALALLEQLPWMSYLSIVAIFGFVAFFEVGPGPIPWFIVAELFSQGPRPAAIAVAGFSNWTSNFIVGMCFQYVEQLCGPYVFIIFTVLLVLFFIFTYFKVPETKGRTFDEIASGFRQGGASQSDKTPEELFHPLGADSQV
In the case of `CCCCNc1nccc2ccc(-c3ccncc3)cc12`, the inhibition (usually the relative decrease from the control value, in per cent) came out at 3.45%.

In the case of `COc1ccc2c(=NN=Cc3ccccc3Cl)cc(C)[nH]c2c1`, the inhibition was 0.91%.

As for `COc1cc(NC(=O)N2CCc3ccc(OCCN4CCCCC4)cc32)cc(C(F)(F)F)c1`, the inhibition turned out to be 0.69%.

As to `Cn1cnc(CCNC(=O)c2cccc(-c3csc(-c4nc5ccccc5[nH]4)c3)c2)c1`, the inhibition was -1.62%.

Take `CCOC(=O)CNC(=O)c1cc(=O)c2ccccc2o1`: the inhibition is 0.86%.

With `Cc1cc(C2CCN(CCCCNC(=O)c3ccc(NC(=O)c4ccc(Cl)cc4)cc3)CC2)c(C)cc1OC(C)C`, the inhibition was -1.59%.

`Cc1ccc(CN2CCN(c3cc4c(cc3Cl)CCN4C(=O)Cc3ccc(NC(=O)c4ccc(C(F)(F)F)cc4)cc3)CC2)cc1`: the inhibition was determined as 6.58%.

Turning to `O=C(N[C@@H](CC1CCCCC1)C(=O)NCCN1CCCCC1)c1ccc(O)c(-c2cccc(C(F)(F)F)c2)c1`, the inhibition turned out to be 2.41%.

Take `COc1ccc(Nc2ccnc3cc(Cl)ccc23)cc1OC`: the inhibition was 10.1%.

With `CCOc1ccccc1C=CC(=O)Nc1ccc2nc(N3CCN(C)CC3)cc(C)c2c1`, the inhibition was determined as 5.87%.

In the case of `Cc1cccc(C(=O)Nc2ccnc(N3CCC(N(C)Cc4cccc(O)c4)CC3)c2)c1`, the inhibition is 2.07%.

In the case of `Cc1cccc(NC(=O)Nc2cccc(-c3ccc(-c4nc5cc(C(F)(F)F)ccc5[nH]4)cc3)c2)c1`, the inhibition was found to be 5.86%.

Take `Cc1[nH]c(C)c(-c2ccc(OCCOc3ccc(C(F)(F)F)cn3)cc2)c(=O)c1Br`: the inhibition was -0.58%.

As for `Clc1ccc(CNc2nc(NCCc3c[nH]cn3)nc(NC3CCCCC3)n2)cc1`, the inhibition was 0.15%.

As to `Cc1n[nH]c2ccc(-c3ccc4nccc(N5CCC(N)CC5)c4c3)cc12`, the inhibition was -2.13%.

With `NC1=NC(c2ccccc2)N(c2ccc(Cl)c(Cl)c2)C(N)=N1` (stereo not given), the inhibition was 9.2%.

Turning to `Cc1cc(Nc2ccc3c(c2)CCC3)n2ncnc2n1`, the inhibition was 0.63%.

As for `COc1cc(NC(=O)c2sc(-c3ccc(Cl)cc3)cc2NC(=O)N2CCCC2)ccc1OCCN1CCCC1`, the inhibition is 2.35%.

`CC(C)CCn1c(Sc2ccc([N+](=O)[O-])cc2C(F)(F)F)nnc1-c1ccccc1Cl`: the inhibition was 1.8%.

Take `Fc1cccc(COc2ccc(Nc3ncnc4ccc(C#C[C@H]5CCCN5)cc34)cc2Cl)c1`: the inhibition is 1.39%.

In the case of `Cc1cc(C2CCN(CCCCNC(=O)c3ccc(-c4ccc(C(F)(F)F)cc4)cc3)CC2)c(C)cc1OCC(N)=O`, the inhibition amounted to 0.54%.

As for `CCN(CC)CCN(Cc1ccc(-c2ccc(C(F)(F)F)cc2)nc1)C(=O)Cn1c(SCc2ccc(F)cc2)nc(=O)c2sccc21`, the inhibition is 1.92%.

Consider `CN(c1ccc2c(c1)nc(NCc1ccccc1)n2C)c1ccnc(Nc2ccc(CS(C)(=O)=O)cc2)n1`, for which the inhibition came out at 4.69%.

Consider `Clc1ccc(Nc2nc(Nc3ccc(Cl)c(Cl)c3)nc(Sc3nc4ccccc4[nH]3)n2)cc1Cl`, for which the inhibition came out at 8.07%.

As to `Cc1cc(O)c(-c2ccc(Oc3ccc(F)cc3)cc2)c(C)n1`, the inhibition came out at 0.78%.

With `CC(C)CCNC(=O)C1Cc2c([nH]c3ccc(Br)cc23)C2(CCN(CCc3ccccc3)CC2)N1` (stereo not given), the inhibition was determined as 1.72%.

As for `Cc1cc(N2CCCCC2)nc2ccc(NC(=O)c3cncc(Br)c3)cc12`, the inhibition turned out to be 10.7%.

With `Cc1cc(Cl)ccc1NC(=O)Nc1ccc2nccc(N3CCN(C)CC3)c2c1`, the inhibition turned out to be 3.07%.

Regarding `Oc1ccccc1CN1CCCC(COC(c2ccc(F)cc2)c2ccc(F)cc2)C1` (stereo not given), the inhibition was found to be 3.68%.

Turning to `Cc1cc(-c2ccc(Cl)cc2)c2c(N)c(C(=O)Nc3ccc(F)cc3)sc2n1`, the inhibition was 0.19%.

On to `Cc1cc(F)ccc1-c1nc(NCCCN2CCCC2=O)nc2c1ccc(=O)n2-c1c(F)cccc1F`, for which the inhibition was found to be 15.4%.

As for `CCOC(=O)C1=C(C)N=c2sc(=Cc3ccccc3O)c(=O)n2C1c1ccc(OC)c2ccccc12` (stereo not given), the inhibition is -1.25%.

In the case of `CC(C)(C)c1ccc(NC(=O)c2cccc(CN3CCCN(Cc4ccc(F)cc4)CC3)c2)cc1`, the inhibition worked out at 3%.

For `CCN(CC)c1ccc2nc(N)nc(N)c2c1`, the inhibition came out at 8.53%.

With `COc1ccc2nccc([C@@H](O)CN3CCC(NC(=O)c4cc5ccccc5[nH]4)CC3)c2c1`, the inhibition came out at 36%.

Consider `CN1CCN(CCCN(Cc2ccc(-c3cccc(CNCc4ccc5c(c4)OCO5)c3)cc2)C(=O)NC2CCCCC2)CC1`, for which the inhibition was determined as 4.38%.

With `CN(C)CCC1CCN(CCS(=O)(=O)c2cccc(Nc3ccc(-c4ccsc4)cn3)c2)CC1`, the inhibition is -0.36%.

For `O=[N+]([O-])c1cccc(CNCC2CCN(CC3CCCCC3)CC2)c1`, the inhibition is -0.61%.

As for `CC1(C)CC(NC(=O)NC2CCN(Cc3ccccc3)CC2)CC(C)(CNC(=O)NC2CCN(Cc3ccccc3)CC2)C1` (stereo not given), the inhibition was determined as 5.31%.

As for `COc1cc2cc(C(=O)Nc3ccccc3)c(N)nc2cc1OC`, the inhibition was found to be 0.36%.

For a further assay, the target named is Hexose transporter 1 (Plasmodium falciparum) (UniProt O97467). As to the kind of experiment: ST_JUDE_LEISH: Cytotoxicity at 2uM final concentration against transgenic Leishmania Mexicana promastigotes LmPfHT that are glucose transport deficient and complemented with the Plasmodium falciparum hexose transporter. Activity is measured by DNA content using SYBR green in vitro. The format is functional.
Regarding `CCCCNc1nccc2ccc(-c3ccncc3)cc12`, the inhibition was 4.02%.

Regarding `COc1ccc2c(=NN=Cc3ccccc3Cl)cc(C)[nH]c2c1`, the inhibition stood at 0.95%.

Consider `COc1cc(NC(=O)N2CCc3ccc(OCCN4CCCCC4)cc32)cc(C(F)(F)F)c1`, for which the inhibition is 1.18%.

As for `Cn1cnc(CCNC(=O)c2cccc(-c3csc(-c4nc5ccccc5[nH]4)c3)c2)c1`, the inhibition is -0.39%.

Turning to `CCOC(=O)CNC(=O)c1cc(=O)c2ccccc2o1`, the inhibition turned out to be 0.78%.

For the molecule `Cc1cc(C2CCN(CCCCNC(=O)c3ccc(NC(=O)c4ccc(Cl)cc4)cc3)CC2)c(C)cc1OC(C)C`, the inhibition was -1.19%.

As to `Cc1ccc(CN2CCN(c3cc4c(cc3Cl)CCN4C(=O)Cc3ccc(NC(=O)c4ccc(C(F)(F)F)cc4)cc3)CC2)cc1`, the inhibition is 5.46%.

With `O=C(N[C@@H](CC1CCCCC1)C(=O)NCCN1CCCCC1)c1ccc(O)c(-c2cccc(C(F)(F)F)c2)c1`, the inhibition amounted to 3.95%.

For `COc1ccc(Nc2ccnc3cc(Cl)ccc23)cc1OC`, the inhibition came to 10.7%.

In the case of `CCOc1ccccc1C=CC(=O)Nc1ccc2nc(N3CCN(C)CC3)cc(C)c2c1`, the inhibition turned out to be 2.96%.

As to `Cc1cccc(C(=O)Nc2ccnc(N3CCC(N(C)Cc4cccc(O)c4)CC3)c2)c1`, the inhibition is 1.88%.

Take `Cc1cccc(NC(=O)Nc2cccc(-c3ccc(-c4nc5cc(C(F)(F)F)ccc5[nH]4)cc3)c2)c1`: the inhibition was determined as 2.01%.

With `Cc1[nH]c(C)c(-c2ccc(OCCOc3ccc(C(F)(F)F)cn3)cc2)c(=O)c1Br`, the inhibition worked out at 1.5%.

In the case of `Clc1ccc(CNc2nc(NCCc3c[nH]cn3)nc(NC3CCCCC3)n2)cc1`, the inhibition was -1.21%.

Take `Cc1n[nH]c2ccc(-c3ccc4nccc(N5CCC(N)CC5)c4c3)cc12`: the inhibition is -0.1%.

Turning to `NC1=NC(c2ccccc2)N(c2ccc(Cl)c(Cl)c2)C(N)=N1` (stereo not given), the inhibition was 7.89%.

For the molecule `Cc1cc(Nc2ccc3c(c2)CCC3)n2ncnc2n1`, the inhibition came out at 0.55%.

As to `COc1cc(NC(=O)c2sc(-c3ccc(Cl)cc3)cc2NC(=O)N2CCCC2)ccc1OCCN1CCCC1`, the inhibition came out at 3.29%.

As to `CC(C)CCn1c(Sc2ccc([N+](=O)[O-])cc2C(F)(F)F)nnc1-c1ccccc1Cl`, the inhibition amounted to 1.95%.

With `Fc1cccc(COc2ccc(Nc3ncnc4ccc(C#C[C@H]5CCCN5)cc34)cc2Cl)c1`, the inhibition amounted to 1.5%.

As for `Cc1cc(C2CCN(CCCCNC(=O)c3ccc(-c4ccc(C(F)(F)F)cc4)cc3)CC2)c(C)cc1OCC(N)=O`, the inhibition worked out at 1.14%.

As for `CCN(CC)CCN(Cc1ccc(-c2ccc(C(F)(F)F)cc2)nc1)C(=O)Cn1c(SCc2ccc(F)cc2)nc(=O)c2sccc21`, the inhibition worked out at 1.65%.

As for `CN(c1ccc2c(c1)nc(NCc1ccccc1)n2C)c1ccnc(Nc2ccc(CS(C)(=O)=O)cc2)n1`, the inhibition was determined as 1.86%.

With `Clc1ccc(Nc2nc(Nc3ccc(Cl)c(Cl)c3)nc(Sc3nc4ccccc4[nH]3)n2)cc1Cl`, the inhibition was 9.05%.

Regarding `Cc1cc(O)c(-c2ccc(Oc3ccc(F)cc3)cc2)c(C)n1`, the inhibition is -0.19%.

On to `CC(C)CCNC(=O)C1Cc2c([nH]c3ccc(Br)cc23)C2(CCN(CCc3ccccc3)CC2)N1` (stereo not given), for which the inhibition amounted to 0.42%.

Regarding `Cc1cc(N2CCCCC2)nc2ccc(NC(=O)c3cncc(Br)c3)cc12`, the inhibition came to 9.8%.

With `Cc1cc(Cl)ccc1NC(=O)Nc1ccc2nccc(N3CCN(C)CC3)c2c1`, the inhibition was 6.28%.

As for `Oc1ccccc1CN1CCCC(COC(c2ccc(F)cc2)c2ccc(F)cc2)C1` (stereo not given), the inhibition was 3.28%.

Take `Cc1cc(-c2ccc(Cl)cc2)c2c(N)c(C(=O)Nc3ccc(F)cc3)sc2n1`: the inhibition was -2.52%.

For `Cc1cc(F)ccc1-c1nc(NCCCN2CCCC2=O)nc2c1ccc(=O)n2-c1c(F)cccc1F`, the inhibition came out at 12.9%.

On to `CCOC(=O)C1=C(C)N=c2sc(=Cc3ccccc3O)c(=O)n2C1c1ccc(OC)c2ccccc12` (stereo not given), for which the inhibition was -0.06%.

For the molecule `CC(C)(C)c1ccc(NC(=O)c2cccc(CN3CCCN(Cc4ccc(F)cc4)CC3)c2)cc1`, the inhibition turned out to be 2.6%.

In the case of `CCN(CC)c1ccc2nc(N)nc(N)c2c1`, the inhibition was 16.5%.

On to `COc1ccc2nccc([C@@H](O)CN3CCC(NC(=O)c4cc5ccccc5[nH]4)CC3)c2c1`, for which the inhibition amounted to 55.7%.

In the case of `CN1CCN(CCCN(Cc2ccc(-c3cccc(CNCc4ccc5c(c4)OCO5)c3)cc2)C(=O)NC2CCCCC2)CC1`, the inhibition amounted to 1.35%.

As for `CN(C)CCC1CCN(CCS(=O)(=O)c2cccc(Nc3ccc(-c4ccsc4)cn3)c2)CC1`, the inhibition was found to be 0.82%.

On to `O=[N+]([O-])c1cccc(CNCC2CCN(CC3CCCCC3)CC2)c1`, for which the inhibition came to 3.2%.

In the case of `CC1(C)CC(NC(=O)NC2CCN(Cc3ccccc3)CC2)CC(C)(CNC(=O)NC2CCN(Cc3ccccc3)CC2)C1` (stereo not given), the inhibition was found to be 5.93%.

With `COc1cc2cc(C(=O)Nc3ccccc3)c(N)nc2cc1OC`, the inhibition was 1.61%.
